# Assay results: PubChem BioAssay (EPA / NIEHS)
# Values joined by “and” are separate entries in the source; they are usually repeats but may differ in a detail not shown here. Equal entries are not always repeated. Inconclusive results are not listed. Where a structure was tested more than once in an assay, its records may differ in their call. Active and inactive are the calls of the source. How the source made its calls: active means hit-call score of the fitted dose curve at least 0.9, where 1 is the maximum; inconclusive means response in the unintended direction; inactive means score below 0.9.
# What was measured:
# [1] = biological target: rat Gamma-Aminobutyric Acid Type B Receptor (GABBR), Gabbr1 (gene 81657) (UniProt Q9Z0U4); test: NVS_GPCR_rGABBR: NovaScreen (NVS) G Protein-Coupled Receptor Assay for rat Gamma-Aminobutyric Acid Type B Receptor (GABBR) (AID 2283301)
# How it was run: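 Radioligand displacement on rat cortical membranes, 1 h, filter-based scintillation counting. Primary screen at 25 uM in duplicate; compounds passing threshold re-tested in concentration-response up to 50 uM; loss of binding fitted against DMSO.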
# [2] = biological target: human Opioid Receptor Delta 1 (Opiate D1), OPRD1 (gene 4985) (UniProt P41143); test: NVS_GPCR_hOpiate_D1: NovaScreen (NVS) G Protein-Coupled Receptor Assay for human Opioid Receptor Delta 1 (Opiate D1) (AID 2283280)
# How it was run: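 Radioligand displacement on membranes from CHO cells expressing the receptor, read by filter scintillation counting 1 h after dosing. Duplicate single-point screen at 25 uM, then concentration series for actives; loss of signal versus DMSO.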
# [3] = biological target: rat Adrenergic, Alpha 1, Non-selective Receptor (Adra1), Adra1a (gene 29412) (UniProt P43140); test: NVS_GPCR_rAdra1_NonSelective: NovaScreen (NVS) G Protein-Coupled Receptor Assay for rat Adrenergic, Alpha 1, Non-selective Receptor (Adra1) (AID 2283289)
# How it was run: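 Rat forebrain membranes; radioligand displacement read by filter-based scintillation counting 1 h after dosing. Primary screen in duplicate at 25 uM; hits (e.g. ≥30% inhibition) rerun as concentration–response to 50 uM max. Fitted versus DMSO.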
# [4] = biological target: human Opioid Receptor Mu (Opiate Mu), OPRM1 (gene 4988) (UniProt P35372); test: NVS_GPCR_hOpiate_mu: NovaScreen (NVS) G Protein-Coupled Receptor Assay for human Opioid Receptor Mu (Opiate Mu) (AID 2283290);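 further: hits lower bound tracer signal versus DMSO meaning displacement of the ligand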
# How it was run: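 CHO-derived receptor protein, cell-free; radioligand displacement, filtration + scintillation counting, read at 2.5 h. DMSO = negative control/baseline. Primary: 25 uM single conc, duplicate; secondary: concentration series.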
# [5] = system: rabbit Platelet Activating Factor Receptor (PAF), gene 100354046; test: NVS_GPCR_rabPAF: NovaScreen (NVS) G Protein-Coupled Receptor Assay for rabbit Platelet Activating Factor Receptor (PAF) (AID 2283287)
# How it was run: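 Rabbit platelet membrane preparation; radioligand displacement read by filter-based scintillation counting 1 h after dosing, loss of signal versus DMSO. Primary screen in duplicate at 25 uM, actives followed up in concentration series.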
# [6] = system: guinea pig Atrionatriuretic Peptide Receptor A (ANPA), gene 100135578; test: NVS_GPCR_gANPA: NovaScreen (NVS) G Protein-Coupled Receptor Assay for guinea pig Atrionatriuretic Peptide Receptor A (ANPA) (AID 2283291)
# How it was run: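 Radioligand binding to guinea pig cerebellar membranes was measured after 1 h by filter-based scintillation counting. Chemicals were tested in duplicate at 25 uM, with hits run in concentration-response to a maximum of 50 uM. Binding loss was fitted against DMSO.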
# [7] = biological target: guinea pig Serotonin, 5-Hydroxytryptamine Receptor 4 (5HT4), HTR4 (gene 100135548) (UniProt O70528); test: NVS_GPCR_g5HT4: NovaScreen (NVS) G Protein-Coupled Receptor Assay for guinea pig Serotonin, 5-Hydroxytryptamine Receptor 4 (5HT4) (AID 2283294)
# How it was run: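 Guinea pig striatal membranes; radioligand competitive displacement, filtration and scintillation counting after 1 h. Primary screen in duplicate at 25 uM; actives then tested in concentration series; loss of binding signal fitted relative to DMSO.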
# [8] = biological target: rat Adrenergic Receptor, Alpha 2 (Adra2), Non-selective Binding, Adra2a (gene 25083) (UniProt P22909); test: NVS_GPCR_rAdra2_NonSelective: NovaScreen (NVS) G Protein-Coupled Receptor Assay for rat Adrenergic Receptor, Alpha 2 (Adra2), Non-selective Binding (AID 2283299)
# How it was run: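 Rat cortical membranes, radioligand competitive displacement read by filter-based scintillation counting 1.25 hours after dosing. Primary screen in duplicate at 25 uM; actives followed up in concentration series.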
# [9] = biological target: human Purinergic Receptor P2Y, P2RY1 (gene 5028) (UniProt P47900); test: NVS_GPCR_hPY2: NovaScreen (NVS) G Protein-Coupled Receptor Assay for human Purinergic Receptor P2Y (AID 2283281)
# How it was run: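 Cell-free radioligand binding using U937-derived protein, 1 h after dosing, filter-based scintillation counting. Screened in duplicate at 25 uM; actives rerun as concentration-response up to 50 uM; loss of signal versus DMSO.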
# [10] = biological target: human Orphanin, Opioid Related Nociceptin Receptor 1 (ORL1), OPRL1 (gene 4987) (UniProt P41146); test: NVS_GPCR_hORL1: NovaScreen (NVS) G Protein-Coupled Receptor Assay for human Orphanin, Opioid Related Nociceptin Receptor 1 (ORL1) (AID 2283283)
# How it was run: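 Filter-based radioligand displacement with receptor extracted from HEK293 cells, read 1 hour after dosing by scintillation counting. Duplicate single-point screen at 25 uM; qualifying chemicals then run in concentration-response to 50 uM, analysed relative to DMSO.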
# [11] = biological target: rat Corticotropin Releasing Factor Receptor (CRF), Crhr1 (gene 58959) (UniProt P35353); test: NVS_GPCR_rCRF: NovaScreen (NVS) G Protein-Coupled Receptor Assay for rat Corticotropin Releasing Factor Receptor (CRF) (AID 2283300)
# How it was run: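 Rat cortical membranes used as receptor source in a radioligand competitive displacement binding assay; scintillation read 2 h after dosing. Primary screen run in duplicate at 25 uM; loss of signal versus DMSO baseline indicates binding.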
# [12] = biological target: rat Serotonin, 5-Hydroxytryptamine Receptor (5HT), Non-Selective Binding, Htr1a (gene 24473) (UniProt P19327); test: NVS_GPCR_r5HT_NonSelective: NovaScreen (NVS) G Protein-Coupled Receptor Assay for rat Serotonin, 5-Hydroxytryptamine Receptor (5HT), Non-Selective Binding (AID 2283295)
# How it was run: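 Radioligand displacement on rat cortical membranes, 1 h incubation, filter-based scintillation counting. Primary duplicates at 25 uM, actives retested in concentration series; loss of signal fitted against DMSO as baseline.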
# [13] = biological target: rat Serotonin, 5-Hydroxytryptamine Receptor 1 (5HT1), Non-Selective Binding, Htr1a (gene 24473) (UniProt P19327); test: NVS_GPCR_r5HT1_NonSelective: NovaScreen (NVS) G Protein-Coupled Receptor Assay for rat Serotonin, 5-Hydroxytryptamine Receptor 1 (5HT1), Non-Selective Binding (AID 2283286)
# How it was run: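 Rat cortical membranes, radioligand displacement, 1 h incubation, read by filter scintillation. Primary screen in duplicate at 25 uM. Hits (e.g. ≥30% inhibition) went to concentration-response up to 50 uM, fitted as loss of binding versus DMSO.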
# [14] = system: rat Adrenergic, Alpha 1B Receptor (Adra1B), gene 24173; test: NVS_GPCR_rAdra1B: NovaScreen (NVS) G Protein-Coupled Receptor Assay for rat Adrenergic, Alpha 1B Receptor (Adra1B) (AID 2283297)
# How it was run: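 Rat liver membranes, radioligand displacement with filter-based scintillation detection, 1 h incubation. Primary screen in duplicate at 25 uM; actives retested in concentration series; activity relative to DMSO.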
# [15] = biological target: mouse Cholecystokinin, CCK1 Receptor (CCKA), Cckar (gene 12425) (UniProt O08786); test: NVS_GPCR_mCCKAPeripheral: NovaScreen (NVS) G Protein-Coupled Receptor Assay for mouse Cholecystokinin, CCK1 Receptor (CCKA) (AID 2283285)
# How it was run: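 Radioligand competitive displacement on mouse pancreatic membranes, 2 h incubation; filter-based scintillation counting, loss of signal versus DMSO. Single-concentration screen at 25 uM in duplicate, actives retested in concentration-response up to 50 uM.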
# [16] = biological target: guinea pig Bradykinin Receptor B2 (BK2), BDKRB2 (gene 100135486) (UniProt O70526); test: NVS_GPCR_gBK2: NovaScreen (NVS) G Protein-Coupled Receptor Assay for guinea pig Bradykinin Receptor B2 (BK2) (AID 2283292)
# How it was run: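 Radioligand displacement on guinea pig ileum membranes for 1 h, read by filter-based scintillation counting; loss of signal relative to DMSO. Compounds were screened in duplicate at 25 uM, and those passing the threshold were retested in concentration-response up to 50 uM.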
# human Opioid Receptor Mu (Opiate Mu), OPRM1 (gene 4988), sequence (P35372 whole entry, looked up): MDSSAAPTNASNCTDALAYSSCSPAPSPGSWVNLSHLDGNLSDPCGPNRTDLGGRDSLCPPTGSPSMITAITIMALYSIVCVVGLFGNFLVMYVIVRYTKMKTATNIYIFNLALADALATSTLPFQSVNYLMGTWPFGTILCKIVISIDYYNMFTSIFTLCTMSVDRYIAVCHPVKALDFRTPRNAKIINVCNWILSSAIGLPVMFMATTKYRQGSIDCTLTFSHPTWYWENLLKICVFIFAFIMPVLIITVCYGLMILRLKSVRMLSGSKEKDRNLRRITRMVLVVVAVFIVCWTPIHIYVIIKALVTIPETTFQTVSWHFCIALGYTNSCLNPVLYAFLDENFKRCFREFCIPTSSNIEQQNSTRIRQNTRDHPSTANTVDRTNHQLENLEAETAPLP
# human Opioid Receptor Delta 1 (Opiate D1), OPRD1 (gene 4985), sequence (P41143 whole entry, looked up): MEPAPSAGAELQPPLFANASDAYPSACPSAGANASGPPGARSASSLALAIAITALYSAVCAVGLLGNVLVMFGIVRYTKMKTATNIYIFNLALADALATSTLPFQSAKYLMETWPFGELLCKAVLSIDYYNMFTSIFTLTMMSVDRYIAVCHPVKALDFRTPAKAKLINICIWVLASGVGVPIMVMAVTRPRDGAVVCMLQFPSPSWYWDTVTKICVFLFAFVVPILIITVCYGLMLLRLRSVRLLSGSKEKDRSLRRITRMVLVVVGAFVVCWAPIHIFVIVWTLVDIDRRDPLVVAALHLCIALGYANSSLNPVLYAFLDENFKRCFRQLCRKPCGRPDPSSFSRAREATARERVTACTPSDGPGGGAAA
# guinea pig Serotonin, 5-Hydroxytryptamine Receptor 4 (5HT4), HTR4 (gene 100135548), sequence (O70528 whole entry, looked up): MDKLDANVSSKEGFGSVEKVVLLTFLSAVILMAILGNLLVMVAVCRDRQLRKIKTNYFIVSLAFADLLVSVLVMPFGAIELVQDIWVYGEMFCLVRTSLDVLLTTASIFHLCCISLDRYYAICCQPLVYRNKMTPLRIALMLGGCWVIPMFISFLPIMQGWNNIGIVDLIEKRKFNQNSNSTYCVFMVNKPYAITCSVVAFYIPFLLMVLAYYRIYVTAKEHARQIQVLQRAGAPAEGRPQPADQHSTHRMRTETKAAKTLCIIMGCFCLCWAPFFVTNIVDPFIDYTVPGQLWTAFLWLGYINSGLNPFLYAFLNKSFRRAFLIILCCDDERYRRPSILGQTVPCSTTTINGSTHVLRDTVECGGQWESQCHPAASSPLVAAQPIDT
# rat Gamma-Aminobutyric Acid Type B Receptor (GABBR), Gabbr1 (gene 81657), sequence (Q9Z0U4 whole entry, looked up): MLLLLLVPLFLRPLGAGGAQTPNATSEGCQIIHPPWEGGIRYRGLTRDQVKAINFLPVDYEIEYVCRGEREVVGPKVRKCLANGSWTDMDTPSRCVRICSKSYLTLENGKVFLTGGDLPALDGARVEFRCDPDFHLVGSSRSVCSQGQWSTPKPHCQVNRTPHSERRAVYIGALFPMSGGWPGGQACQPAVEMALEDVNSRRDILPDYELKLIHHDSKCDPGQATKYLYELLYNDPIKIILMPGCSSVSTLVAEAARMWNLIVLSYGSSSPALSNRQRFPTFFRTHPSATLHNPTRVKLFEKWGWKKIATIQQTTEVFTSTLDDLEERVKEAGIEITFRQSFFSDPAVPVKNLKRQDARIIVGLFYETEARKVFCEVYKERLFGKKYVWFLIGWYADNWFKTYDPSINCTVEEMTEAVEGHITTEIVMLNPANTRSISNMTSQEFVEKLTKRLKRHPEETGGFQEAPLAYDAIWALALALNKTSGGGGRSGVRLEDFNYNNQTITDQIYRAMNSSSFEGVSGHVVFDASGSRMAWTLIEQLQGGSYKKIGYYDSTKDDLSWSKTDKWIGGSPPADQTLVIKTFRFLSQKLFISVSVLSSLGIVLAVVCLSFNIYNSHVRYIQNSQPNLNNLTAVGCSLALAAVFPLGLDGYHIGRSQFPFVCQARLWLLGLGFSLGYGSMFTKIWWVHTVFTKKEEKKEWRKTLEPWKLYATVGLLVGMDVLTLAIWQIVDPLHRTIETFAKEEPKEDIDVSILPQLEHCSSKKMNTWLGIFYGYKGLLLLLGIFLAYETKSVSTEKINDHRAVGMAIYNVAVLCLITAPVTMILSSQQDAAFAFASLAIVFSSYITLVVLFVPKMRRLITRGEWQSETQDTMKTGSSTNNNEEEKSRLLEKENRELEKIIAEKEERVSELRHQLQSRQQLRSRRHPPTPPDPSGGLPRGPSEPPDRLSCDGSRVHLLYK
# rat Adrenergic, Alpha 1, Non-selective Receptor (Adra1), Adra1a (gene 29412), sequence (P43140 whole entry, looked up): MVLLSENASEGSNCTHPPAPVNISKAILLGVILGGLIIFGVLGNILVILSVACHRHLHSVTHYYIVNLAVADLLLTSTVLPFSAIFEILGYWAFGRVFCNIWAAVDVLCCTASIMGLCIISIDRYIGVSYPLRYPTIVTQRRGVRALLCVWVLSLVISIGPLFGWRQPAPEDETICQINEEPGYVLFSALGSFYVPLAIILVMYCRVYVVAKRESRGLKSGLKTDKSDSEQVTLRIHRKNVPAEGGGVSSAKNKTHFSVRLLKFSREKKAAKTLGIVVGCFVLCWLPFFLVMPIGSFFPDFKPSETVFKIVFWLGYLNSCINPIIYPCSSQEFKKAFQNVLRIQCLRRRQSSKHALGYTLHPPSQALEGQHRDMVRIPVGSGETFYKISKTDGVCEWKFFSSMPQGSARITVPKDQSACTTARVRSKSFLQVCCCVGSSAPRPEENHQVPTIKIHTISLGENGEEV
# rat Serotonin, 5-Hydroxytryptamine Receptor (5HT), Non-Selective Binding, Htr1a (gene 24473), sequence (P19327 whole entry, looked up): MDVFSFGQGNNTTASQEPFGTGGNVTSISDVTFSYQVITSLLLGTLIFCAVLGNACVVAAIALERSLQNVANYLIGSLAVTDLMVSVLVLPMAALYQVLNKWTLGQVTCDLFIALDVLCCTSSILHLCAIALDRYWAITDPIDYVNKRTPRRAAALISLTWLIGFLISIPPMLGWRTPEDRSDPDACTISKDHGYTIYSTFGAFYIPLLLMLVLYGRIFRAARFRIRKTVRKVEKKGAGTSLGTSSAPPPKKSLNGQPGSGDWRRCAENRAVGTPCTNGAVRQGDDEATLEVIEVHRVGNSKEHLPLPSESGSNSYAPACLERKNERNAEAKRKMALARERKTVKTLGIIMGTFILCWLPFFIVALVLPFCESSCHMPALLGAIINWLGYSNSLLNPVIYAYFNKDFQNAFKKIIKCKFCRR
# rat Corticotropin Releasing Factor Receptor (CRF), Crhr1 (gene 58959), sequence (P35353 whole entry, looked up): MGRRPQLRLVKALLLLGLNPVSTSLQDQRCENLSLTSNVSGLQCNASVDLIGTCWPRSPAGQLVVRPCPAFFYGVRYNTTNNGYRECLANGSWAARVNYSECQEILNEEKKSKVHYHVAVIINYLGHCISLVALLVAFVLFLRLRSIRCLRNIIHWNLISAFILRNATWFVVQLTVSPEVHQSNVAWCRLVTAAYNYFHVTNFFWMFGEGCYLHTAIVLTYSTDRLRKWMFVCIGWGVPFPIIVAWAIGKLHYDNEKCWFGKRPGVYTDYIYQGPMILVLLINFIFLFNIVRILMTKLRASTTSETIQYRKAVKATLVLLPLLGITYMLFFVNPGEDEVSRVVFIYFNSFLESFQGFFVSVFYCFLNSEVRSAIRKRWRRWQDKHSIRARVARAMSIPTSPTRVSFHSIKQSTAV
# rat Adrenergic Receptor, Alpha 2 (Adra2), Non-selective Binding, Adra2a (gene 25083), sequence (P22909 whole entry, looked up): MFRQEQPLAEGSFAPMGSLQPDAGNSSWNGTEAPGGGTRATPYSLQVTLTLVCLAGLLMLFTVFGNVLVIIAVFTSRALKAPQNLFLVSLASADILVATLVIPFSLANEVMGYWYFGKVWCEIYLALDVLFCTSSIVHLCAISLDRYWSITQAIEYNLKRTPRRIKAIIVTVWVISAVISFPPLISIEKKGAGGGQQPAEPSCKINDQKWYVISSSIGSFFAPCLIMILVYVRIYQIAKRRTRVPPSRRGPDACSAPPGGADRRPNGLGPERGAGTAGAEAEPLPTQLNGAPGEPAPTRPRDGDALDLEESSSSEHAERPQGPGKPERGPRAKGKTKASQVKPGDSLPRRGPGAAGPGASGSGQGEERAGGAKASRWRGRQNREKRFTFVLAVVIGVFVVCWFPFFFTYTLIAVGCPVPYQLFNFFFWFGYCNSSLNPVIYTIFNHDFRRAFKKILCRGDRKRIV
# guinea pig Bradykinin Receptor B2 (BK2), BDKRB2 (gene 100135486), sequence (O70526 whole entry, looked up): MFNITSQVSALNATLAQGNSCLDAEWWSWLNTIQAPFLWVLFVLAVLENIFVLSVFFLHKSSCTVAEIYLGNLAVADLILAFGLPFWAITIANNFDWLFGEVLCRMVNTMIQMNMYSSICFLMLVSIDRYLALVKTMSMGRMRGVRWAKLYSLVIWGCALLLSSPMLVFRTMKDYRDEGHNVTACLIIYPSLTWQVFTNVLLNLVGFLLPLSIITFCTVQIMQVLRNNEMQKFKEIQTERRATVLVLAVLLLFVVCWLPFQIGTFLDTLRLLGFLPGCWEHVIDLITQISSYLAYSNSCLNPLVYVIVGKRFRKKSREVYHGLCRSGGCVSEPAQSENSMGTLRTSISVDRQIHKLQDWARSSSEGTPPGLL
# human Orphanin, Opioid Related Nociceptin Receptor 1 (ORL1), OPRL1 (gene 4987), sequence (P41146 whole entry, looked up): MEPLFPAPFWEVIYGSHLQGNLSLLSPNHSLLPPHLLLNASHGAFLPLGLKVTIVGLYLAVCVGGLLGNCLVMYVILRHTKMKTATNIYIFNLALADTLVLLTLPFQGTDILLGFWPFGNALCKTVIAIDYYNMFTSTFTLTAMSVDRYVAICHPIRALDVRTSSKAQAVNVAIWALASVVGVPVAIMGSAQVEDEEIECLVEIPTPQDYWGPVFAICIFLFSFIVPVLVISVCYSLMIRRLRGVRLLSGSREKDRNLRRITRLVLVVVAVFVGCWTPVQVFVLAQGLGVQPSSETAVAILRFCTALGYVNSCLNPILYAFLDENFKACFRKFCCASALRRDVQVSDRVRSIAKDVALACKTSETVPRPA
smiles,measurement,setting,value
COc1nc(C)nc(NC(=O)NS(=O)(=O)c2ccccc2Cl)n1,outcome,[1],inactive
COc1ccc(C(c2ccc(OC)cc2)C(Cl)(Cl)Cl)cc1,outcome,[2],inactive
same,outcome,[3],inactive
same,outcome,[4],inactive
COC(=O)C(C)Oc1ccc(Oc2ccc(Cl)cc2Cl)cc1 (stereo not given),outcome,[5],inactive
COC(=O)N(OC)c1ccccc1COc1ccn(-c2ccc(Cl)cc2)n1,AC50,[4],0.879 µM (active)
COC(=O)C=C(C)OP(=O)(OC)OC,outcome,[6],inactive
Cc1c(F)c(F)c(COC(=O)C2C(/C=C(\Cl)C(F)(F)F)C2(C)C)c(F)c1F (stereo not given),outcome,[3],inactive
CC1COC(Cn2cncn2)(c2ccc(Oc3ccc(Cl)cc3)cc2Cl)O1 (stereo not given),AC50,[4],1.88 µM (active)
same,outcome,[7],inactive
same,AC50,[8],2.28 µM (active)
CNC(=S)S,outcome,[9],inactive
same,AC50,[10],40.3 µM (active)
same,outcome,[5],inactive
same,outcome,[4],inactive
same,outcome,[11],inactive
CCc1nn(C)c(C(=O)NCc2ccc(C(C)(C)C)cc2)c1Cl,outcome,[5],inactive
CCNc1nc(Cl)nc(NC(C)C)n1,outcome,[11],inactive
O=C(Nc1ccccc1)Nc1ccnc(Cl)c1,AC50,[4],6.97 µM (active)
same,AC50,[7],9.9 µM (active)
same,AC50,[12],17 µM (active)
same,AC50,[8],9.64 µM (active)
CN(C)C(=S)SSC(=S)N(C)C,outcome,[13],inactive
same,AC50,[4],5.29 µM (active)
CCCC1COC(Cn2cncn2)(c2ccc(Cl)cc2Cl)O1 (stereo not given),AC50,[2],2.09 µM (active)
same,AC50,[5],14.4 µM (active)
same,AC50,[4],8.68 µM (active)
N#CC(CCc1ccc(Cl)cc1)(Cn1cncn1)c1ccccc1 (stereo not given),outcome,[4],inactive
Fc1ccc(Oc2ccnc3cc(Cl)cc(Cl)c23)cc1,outcome,[5],inactive
same,outcome,[6],inactive
same,outcome,[14],inactive
COc1nc(NC(C)C)nc(NC(C)C)n1,outcome,[12],inactive
CO/C=C(/C(=O)OC)c1ccccc1Oc1cc(Oc2ccccc2C#N)ncn1,AC50,[2],7.95 µM (active)
same,outcome,[2],inactive
same,outcome,[15],inactive
same,AC50,[5],13.9 µM (active) and 15.7 µM (active)
same,outcome,[4],inactive
same,outcome,[16],inactive
same,outcome,[7],inactive
CCCCC(CC)COC(=O)c1ccccc1C(=O)OCC(CC)CCCC (stereo not given),outcome,[5],inactive
